ATXN viability = Viability Counterscreen for Primary qHTS for Inhibitors of ATXN expression | S2 cells (HEK-293 line with an ATXN2-luciferase reporter) viability, CellTiter-Fluor protease fluorescence, 24 h | Potency, µM (doses to about 56.7 µM), most hits filed as cytotoxic | 400,000 compounds, 0.49% hits | AID 651635, 2014; note: potency is the fitted concentration of half-maximal effect; nearly all actives have a fitted effect of over 40% in size
DRD3 antagonist = qHTS of D3 Dopamine Receptor Antagonist: qHTS. max response, negative = inhibition, %. D3R cells, DiscoveRx beta-arrestin luminescence, antagonist mode; hits give low values. D(3) dopamine receptor (Homo sapiens), P35462. 360,000 compounds, 2.5% hits; in the data active = max response below about -50%; inconclusive = no clear call, values can overlap the other calls; note: % is set by controls: 0 for no effect and ±100 for the full control effect
Target sequence (P35462 whole entry, looked up): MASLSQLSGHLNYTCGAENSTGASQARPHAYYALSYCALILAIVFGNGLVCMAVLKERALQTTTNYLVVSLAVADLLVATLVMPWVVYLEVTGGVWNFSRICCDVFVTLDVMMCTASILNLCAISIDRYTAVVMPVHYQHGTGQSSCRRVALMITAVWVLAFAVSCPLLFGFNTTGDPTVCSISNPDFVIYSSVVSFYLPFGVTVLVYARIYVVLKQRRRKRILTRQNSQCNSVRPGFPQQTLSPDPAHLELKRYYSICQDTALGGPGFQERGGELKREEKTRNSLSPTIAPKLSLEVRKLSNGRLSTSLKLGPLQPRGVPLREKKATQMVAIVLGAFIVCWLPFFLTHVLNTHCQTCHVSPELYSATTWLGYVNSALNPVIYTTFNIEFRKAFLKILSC
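Cells plated overnight at 1500 cells/well, then exposed to library compounds with dopamine controls for 90 minutes at 37 degrees C. DiscoveRx reagent added for 30–60 minutes at room temperature; luminescence read, quantitative HTS format.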
IL-1B inflam inh = qHTS for Inhibitors of Inflammasome Signaling: IL-1-beta AlphaLISA Primary Screen; THP-1 LPS/ATP IL-1B secretion, AlphaLISA, 16 h; hits give low values; 360,000 compounds, 4.7% hits; activity change, % at 57.5 µM; in the data active = activity change below about -50%; inconclusive = mostly about -30% to -49%; note: % is set by controls: 0 for no effect and ±100 for the full control effect
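Secreted IL-1B measured by AlphaLISA bead assay after 16 h compound exposure of THP-1 cells; compounds (final up to 57.5 uM) added 1 h before LPS (250 ng/mL) and ATP (1.25 mM) stimulation; lower signal means less secretion.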
Integrin act MD = qHTS for Activators of Integrin-Mediated Alleviation for Muscular Dystrophy | Potency, µM (top dose mostly 38.3 µM), for the others: top-dose activation, usual class: activators | alpha7betagal myoblasts, beta-gal FDG fluorescence, 48 h | 350,000 compounds, 0.064% hits;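 note: potency is the fitted concentration of half-maximal effect; 100% = response of the positive control SU9516; nearly all actives have a fitted effect of over 60% in size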
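alpha7betagal+/- myoblasts (passage 13, 250/well) treated 48 h at 37C with compounds at 1:260 dilution of DMSO stock. Lysed, then beta-galactosidase activity read as FDG fluorescence (ex 480/em 540) after 30 min, with pre-read for autofluorescence.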
ATXN2 expr inh = Primary qHTS for Inhibitors of ATXN expression. Potency, µM (titrated, usually from 57 µM), without a hit: at the top dose activity change, negative = inhibition, usual class: inhibitors. HEK-293 ATXN2-luciferase reporter, luminescence, 24 h. 360,000 compounds, 0.72% hits; note: potency is the fitted concentration of half-maximal effect; % is set by controls: 0 for no effect and ±100 for the full control effect; nearly all actives have a fitted effect of over 55% in size
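qHTS (up to 57 uM final) was run with 24 h compound exposure of reporter cells at 37 °C. Each well was multiplexed: SteadyGlo luminescence measured ATXN2-luciferase expression after a fluorogenic Gly-Phe-AFC viability readout (25 uM final).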
DRD3 agonist = qHTS of D3 Dopamine Receptor Agonist: qHTS | AID 652048, 2013 | D3R DiscoveRx beta-arrestin cells, luminescence, 90 min | 410,000 compounds, 0.58% hits | D(3) dopamine receptor (Homo sapiens), P35462 | max activation, %; in the data active = max activation above about 30%; note: 0% is about no effect
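Cells at 1500/well, incubated overnight, then treated with pinned compounds (dopamine as control) for 90 min at 37 degrees C. DiscoveRx reagent added for 30 - 60 minutes at room temperature; luminescence read.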
Starred values were filed as active, the others as inactive; i = inactive; ? = inconclusive; . = no result shown; ! = not confirmed by another sample. The list is not random: actives were taken first. Their share in the collection is about 7%. Unless noted, calls come from the whole dose curve; as a rule, active = well fitted curve in the direction sought with a large enough effect; inconclusive = small, poorly fitted or top-dose-only effect, or another doubt; inactive = no such curve, though single readings can be large; an effect the other way counts as inactive or inconclusive.

SMILES	ATXN viability	DRD3 antagonist	IL-1B inflam inh	Integrin act MD	ATXN2 expr inh	DRD3 agonist
CN(C)c1ccc(NC(=S)Nc2ccc3c(c2)c(=O)n(C)n3-c2ccc(C(C)(C)C)cc2)cc1	?	-54*	5	.	0%	-17
COc1ccccc1OCCCCN1CCN(c2ccccc2OC)CC1	i	-81*	-6	-22%	-11%	3
CN(C(=S)NC(=O)C12CC3CC(CC(C3)C1)C2)c1ccc(O)cc1	.	-10	38	-54%	.	-1
Cn1nnnc1Sc1ncnc2scc(-c3cccc(C(F)(F)F)c3)c12	16µM*	.	.	.	14µM*	.
Cc1ccc(N(C)S(=O)(=O)c2ccc3[nH]cc(C(=O)NCCCN4CCOCC4)c(=O)c3c2)cc1C	i	3	10	0%	-2%	-5
NC(=O)Nc1ccc(Nc2ccccc2)cc1	i	2	10	8%	.	3
Cc1cc2c(cc1S(=O)(=O)NCc1ccc(F)cc1)n(C)c(=O)c(=O)n2C	i	.	.	.	7%	-6
O=C(COc1cccc2cccnc12)NCc1cccs1	i	-14	26	22%	16%	19
CCOC(=O)c1cccc(OCC(O)CNCCOc2ccccc2F)c1 (centres undefined)	i	-55*	-4	-1%	-20%	1
COC(=O)c1cc(OC)c(OC)cc1NC(=O)c1c(-c2ccccc2Cl)noc1C	i	39	7	-12%	-3%	44*
CC1=CC(=O)c2ccccc2C1=O	i	-53*	21	.	24µM*!	6
CC1CCN(CC(=O)N2c3ccccc3CCc3ccccc32)CC1	i	-64*	-15	19%	-14%	-6
CC(=O)C1(O)CCC2C3CC(C)C4=CC(=O)C=CC4(C)C3(F)C(O)CC21C (centres undefined)	i	8	-54*	13%	-10%	-4
CC(NC(=O)COc1cc(=O)n(C)c2ccccc12)c1ccc2c(c1)OCCO2 (centres undefined)	.	46	19	3%	.	2
Cc1ccc(S(=O)(=O)CC(=O)Nc2nccs2)cc1	i	8	2	-6%	12%	3
CCOC(=O)C1=C(COC(=O)c2cc(S(=O)(=O)N(C)C)ccc2C)NC(=O)NC1C (centres undefined)	i	-22	0	10%	-14%	-1
CCn1cnc2cc(NC(=O)c3cccs3)ccc21	i	-17	-18	?	15%	5
CCNC(=O)/C(C#N)=C/c1c(N(Cc2ccccc2)Cc2ccccc2)nc2ccccn2c1=O	i	-11	-55*	-27%	1%	-1
Cc1cc(N/N=C/c2ccc(N(C)C)cc2)nc(NCc2ccccc2)n1	i	8	-61*	-76%	-27%	-7
CC1CCN(CCCCOc2ccccc2Br)CC1	i	-54*	-23	-46%	16%	-19
CCN(CC)CC(=O)Oc1ccc(NC(C)=O)cc1	i	.	.	.	14%	.
CC1=C(C(=O)Nc2ccc(C)cc2)C(c2ccc(C)o2)C2=C(CC(C)(C)CC2=O)N1 (centres undefined)	i	-17	-10	-8%	-2%	-2
COc1ccc(NC(=O)CCCN2C(=O)CCC2=O)cc1Cl	i	-13	-12	-14%	8%	3
COc1ccccc1C/C(N)=N/OC(=O)c1cccs1	i	-4	9	14%	-8%	-4
CC(C)=CCc1c(O)cc(O)c2c(=O)c3c(CC=C(C)C)c(O)ccc3oc12	25µM*	2	?	-29%	?	0
OC(CN1C2=NCCN2c2ccccc21)c1ccccc1 (centres undefined)	?	5	0	-7%	-15%	4
